Test results published in PubChem BioAssay (NCATS).
Several values for one entry are separate records, joined by “and”; a condition that tells them apart may be missing. Equal entries are not always repeated. Records with an inconclusive call do not appear. Activity calls are given as the source filed them. Unless noted, calls come from the whole dose curve; as a rule, active = well fitted curve in the direction sought with a large enough effect; inconclusive = small, poorly fitted or top-dose-only effect, or another doubt; inactive = no such curve, though single readings can be large; an effect the other way counts as inactive or inconclusive.

Legend:
[1] = molecular target: Thyroid hormone receptor beta (Homo sapiens) (UniProt P10828); experiment: qHTS assay for small molecule agonists of thyroid hormone receptor beta signaling (AID 588545; calls by dose curve;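 note: 0% = DMSO only and 100% = 10 nM T3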)
How it was run: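 TR-UAS-bla-GripTite HEK 293 cells in medium with 2% charcoal/dextran FBS, 0.1 mM NEAA and 1 mM sodium pyruvate were treated with titrated compounds for 18 hrs at 37 C. Beta-lactamase reporter was read with CCF4 dye (ex 405, em 460/530 nm); EC50 from Hill fits.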

[2] = qHTS assay for small molecule antagonists of retinoid X receptor alpha signaling (AID 588546; active = well fitted inhibition curve with a large enough effect in the signal ratio, with a control signal flat, not every such curve was filed as active; the % refers to the signal ratio;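 note: cells stimulated with 9-cis-retinoic acid as agonist; % is set by controls: 0 for no effect and ±100 for the full control effect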); details: HEK293T RXRa-UAS-bla, beta-lactamase ratio, antagonist mode; measured here: W530 green channel, cytotoxicity proxy
How it was run: (§1)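 Beta-lactamase reporter inhibition, read as CCF4 fluorescence ratio (ex 405, em 460/530 nm) after 2 h at RT. HEK293T UAS-bla cells, 2500/well, were stimulated with 9-cis-RA at 500 or 100 nM final alongside test compound for 18 h at 37 C.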

[3] = molecular target: Retinoic acid receptor RXR-alpha (Homo sapiens) (UniProt P19793); experiment: as above; details: HEK293T RXRa-UAS-bla, beta-lactamase ratio, antagonist mode
How it was run: as §1

[4] = molecular target: Thyroid hormone receptor beta (Homo sapiens) (UniProt P10828); experiment: qHTS assay for small molecule antagonists of thyroid hormone receptor beta signaling (AID 588547; active = well fitted inhibition curve with a large enough effect in the signal ratio, with a control signal flat, not every such curve was filed as active; the % refers to the signal ratio;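 note: cells stimulated with 0.4 nM T3 agonist during compound exposure; % is set by controls: 0 for no effect and ±100 for the full control effect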); details: TR-UAS-bla HEK293, beta-lactamase ratio, antagonist mode, 18 h
How it was run: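 TR-UAS-bla GripTite HEK293 cells in 2% charcoal/dextran FBS medium were preincubated 4 h at 37 C, given compound (0.59 nM to 92 uM) plus 0.4 nM T3 (final) for 18 h, then CCF4 for 2 h at RT; Hill fit gave IC50.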

[5] = molecular target: Luciferin 4-monooxygenase (Photinus pyralis) (UniProt P08659); experiment: Biochemical firefly luciferase enzyme assay for NPC (AID 624030);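 note: purified P. pyralis luciferase at 10 nM with luciferin and ATP substrate; 0% = DMSO and -100% = full luciferase inhibition by PTC124 control; nearly all actives have a fitted effect of over 70% in size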
How it was run: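 Counter-screen for direct inhibition of the luciferase enzyme by approved-drug library compounds, run at 10 nM enzyme in 50 mM Tris acetate (final). Luminescence was read within 5 min of enzyme-buffer addition and normalized to PTC124 versus DMSO (0%).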

[6] = qHTS assay for small molecule agonists of the antioxidant response element (ARE) signaling pathway (AID 651741; active = well fitted activation curve with a large enough effect in the signal ratio; the % refers to the signal ratio; note: % of control where 0% means no effect)
How it was run: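 Reporter: beta-lactamase under ARE, stably in HepG2. Exposure: 16 h, 37 C, compounds delivered in DMSO by pin tool after 5 h cell preincubation. Readout: FRET substrate fluorescence after 2 h at RT.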

[7] = qHTS assay for small molecule activators of the p53 signaling pathway (AID 651743; active = well fitted activation curve with a large enough effect in the signal ratio, not every such curve was filed as active; the % refers to the signal ratio; note: % of control where 0% means no effect); details: HCT-116 p53RE-bla, beta-lactamase FRET ratio, 16 h; activation: stronger effect = higher value
How it was run: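 Agonist-mode quantitative HTS in HCT-116 cells carrying a p53-response-element beta-lactamase reporter; 16 h compound treatment at 37 C, then FRET substrate loading for 2 h at room temperature and fluorescence read.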

[8] = qHTS assay for small molecule activators of the nuclear factor-kappa B (NF-kB) signaling pathway (AID 651749; active = well fitted activation curve with a large enough effect in the signal ratio; the % refers to the signal ratio; note: % of control where 0% means no effect); details: NF-kB-bla ME-180 cells, beta-lactamase FRET ratio, 16 h; activation: stronger effect = higher value
How it was run: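 Human ME-180 cervical cells with an NF-kB-bla construct; compounds added via 23 nL pin transfer, DMSO as vehicle; incubation 16 hr. Reporter activity measured by FRET disruption.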

[9] = molecular target: Tumor necrosis factor (Homo sapiens) (UniProt P01375); experiment: qHTS assay to identify small molecules that stimulate Tumor Necrosis Factor-alpha (TNF-alpha) secretion (AID 651757; active = well fitted curve in the direction sought with a large enough effect in the signal ratio; the % refers to the signal ratio; note: 0% is about no effect)
How it was run: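 Human monocytic THP-1 cells are plated, treated with compound and held at 37 C for 17 hrs. Labeled anti-TNF-alpha antibody mixture is then added; after 3 hr at room temperature, TR-FRET signal reports secreted TNF-alpha.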

[10] = qHTS assay for environmental chemicals that activate the Aryl hydrocarbon Receptor (AhR) signaling pathway (AID 651777); details: 1A2-DRE human hepatoma cells, luciferase, 24 h; activation: stronger effect = higher value; note: % of control where 0% means no effect; nearly all actives have a fitted effect of over 15% in size
How it was run: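 Luminescence read-out: One-Glo added for 30 min at RT after 24 hr compound treatment (37 C, 5% CO2) of human hepatoma cells expressing a DRE/CYP1A2 promoter–luciferase reporter; increased signal indicates AhR activation.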

[11] = molecular target: Peroxisome proliferator-activated receptor alpha (Homo sapiens) (UniProt Q07869); experiment: qHTS assay for small molecule agonists of the peroxisome proliferator-activated receptor alpha (PPARalpha) signaling pathway (AID 651778); details: PathHunter PPARalpha complementation, chemiluminescence, 6 h; stronger effect = higher value; note: % of control where 0% means no effect
How it was run: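 Cells plated at 2,000/well and held overnight at 37 C, 5% CO2, then compound added by pin tool for 6 hr; after PathHunter detection reagent and 60 min at room temperature, chemiluminescence from enzyme complementation was read.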

[12] = molecular target: Nuclear receptor ROR-gamma (Homo sapiens) (UniProt P51449); experiment: qHTS assay for small molecule antagonists of the retinoid-related orphan receptor gamma (ROR-gamma) signaling pathway (AID 651802);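 note: CHO cells with doxycycline-induced ROR-gamma expression; % is set by controls: 0 for no effect and ±100 for the full control effect; nearly all actives have a fitted effect of over 60% in size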
How it was run: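 Steps: cells dispensed; compound or DMSO transferred by pin tool; doxycycline added to induce the ROR response element-driven luciferase; plates held 16hr at 37C; ONE-Glo added and luminescence measured.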

[13] = qHTS assay for small molecule agonists of the antioxidant response element (ARE) signaling pathway measured by Nrf2-dependant transcriptional activity (AID 720636; active = well fitted curve in the direction sought with a large enough effect in the repeat runs; an effect the other way counts as inactive or inconclusive;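 note: HepG2 cells with an ARE-driven luciferase reporter; % of control where 0% means no effect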)
How it was run: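 HepG2 ARE-luc reporter line, 1% dialyzed FBS; 6 hr attachment at 37 C, compound pinned in, 16 hr at 37 C/5% CO2; ONE-Glo, 30 min RT, luminescence read.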

[14] = qHTS assay for small molecule antagonists of the retinoid-related orphan receptor gamma (ROR-gamma) signaling pathway - cell viability counter screen (AID 720652; active = well fitted curve in the direction sought with a large enough effect in the repeat runs; an effect the other way counts as inactive or inconclusive;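 note: CHO reporter cells with doxycycline-induced ROR-gamma expression; compound exposure lasted 16 hr before ATP read; % is set by controls: 0 for no effect and ±100 for the full control effect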)
How it was run: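 Steps: seed CHO cells bearing TET-inducible ROR and ROR response element-luciferase; rest 5 hr at 37 C; add compound, then doxycycline; incubate 16 hr; add CellTiter-Glo and read luminescence as ATP-based viability.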

[15] = qHTS assay for small molecule agonists of the antioxidant response element (ARE) signaling pathway measured by Nrf2-dependant transcriptional activity - cell viability counter screen (AID 720653; active = well fitted curve in the direction sought with a large enough effect in the repeat runs; an effect the other way counts as inactive or inconclusive; note: % is set by controls: 0 for no effect and ±100 for the full control effect); details: ARE-bla HepG2 viability, CellTiter-Glo ATP luminescence, 16 h; max response: stronger effect = lower value
How it was run: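 ARE-bla HepG2 cells (2,000/well) rested 5 hrs at 37C/5% CO2, then exposed to compounds in DMSO for 16 hrs. Viability was read in the same wells as intracellular ATP by luminescence, 30 min at room temperature after reagent addition.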

[16] = qHTS Assay for Identifying Gametocytocidal Compounds (AID 743244);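 note: % is set by controls: 0 for no effect and ±100 for the full control effect; actives lower the fluorescent signal which means gametocytes are killed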; details: P. falciparum 3D7 stage III-V gametocytes, alamarBlue, 72 h; max response: stronger effect = lower value
How it was run: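 P. falciparum 3D7 stage III–V gametocytes (20,000 cells/well) were exposed to compounds for 72 h at 37 °C, 5% CO2. AlamarBlue was then added for 24 h; decreased resorufin fluorescence (Ex 525/Em 598 nm) indicated loss of viability.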

[17] = qHTS assay for cell viability of HEK293 cells (AID 743288); details: ATP luminescence (CellTiter-Glo), 18 h; max response: stronger effect = lower value; note: % is set by controls: 0 for no effect and ±100 for the full control effect; nearly all actives have a fitted effect of over 50% in size
How it was run: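 After 18 h compound exposure at 37 C, parental HEK293 cells (2,000/well) are lysed with CellTiter-Glo and luminescence is read following 30 min at room temperature.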

[18] = qHTS assay for cell viability of the p53RE-bla HCT-116 cell line (AID 743292); note: % is set by controls: 0 for no effect and ±100 for the full control effect; nearly all actives have a fitted effect of over 55% in size
How it was run: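 Luminescent ATP quantitation (CellTiter-Glo) served as the viability read-out; reagent was added after 16 h compound exposure at 37 C and read after 30 min at room temperature. Cells: p53RE-bla HCT-116, 4,000 per well.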

[19] = P-glycoprotein substrates identified in KB-8-5-11 adenocarcinoma cell line, qHTS therapeutic library screen (AID 1346987); note: % is set by controls: 0 for no effect and ±100 for the full control effect; nearly all actives have a fitted effect of over 65% in size
How it was run: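 Luminescence from CellTiter-Glo, read 5 min after addition, quantified survival of KB-8-5-11 (P-gp-overexpressing) cells exposed to compounds for 72 h. AC50 was derived from concentration-response curves.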

[20] = molecular target: Cytochrome P450 2D6 (Homo sapiens) (UniProt P10635); experiment: Cytochrome P450 family 2 subfamily D member 6 (CYP2D6) small molecule antagonists: luciferase biochemical (cell-free) qHTS assay (AID 1645840; active = well fitted curve in the direction sought with a large enough effect in the repeat runs; an effect the other way counts as inactive or inconclusive; note: % is set by controls: 0 for no effect and ±100 for the full control effect; nearly all actives have a fitted effect of over 55% in size)
How it was run: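 P450-Glo CYP2D6 system: proluciferin substrate converted by enzyme to luciferin, read by luminescence proportional to activity. Enzyme-substrate mix with compound 10 min at room temperature, then NADPH regeneration 1 h before detection reagent.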

[21] = molecular target: Cytochrome P450 2C9 (Homo sapiens) (UniProt P11712); experiment: Cytochrome P450 family 2 subfamily C member 9 (CYP2C9) small molecule antagonists: luciferase biochemical (cell-free) qHTS assay (AID 1645842; active = well fitted curve in the direction sought with a large enough effect in the repeat runs; an effect the other way counts as inactive or inconclusive; note: % is set by controls: 0 for no effect and ±100 for the full control effect; nearly all actives have a fitted effect of over 55% in size)
How it was run: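 P450-Glo CYP2C9 system: proluciferin substrate with enzyme in mix containing 0.4% BSA, 10 min at room temperature, then NADPH regeneration solution added and incubated 1 h at 37C. Detection reagent stopped reaction; luminescence read after 20 min as RLU.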

[22] = test system: KB-3-1; experiment: Cytotoxic Profiling of Annotated Libraries Using Quantitative High-Throughput Screening (AID 1296008); details: Five cell lines viability, CellTiter-Glo ATP luminescence, 48-72 h; max response: stronger effect = lower value; note: % is set by controls: 0 for no effect and ±100 for the full control effect; nearly all actives have a fitted effect of over 60% in size
How it was run: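 Compounds were pin-transferred onto cells and incubated 48 or 72 hr at 37 degree Celsius, 95% humidity. CellTiter-Glo was added, plates sat 10 min at room temperature, then ATP-coupled luminescence was imaged as the viability read-out.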

[23] = Drug repurposing screens with cells derived from glioblastoma tumor samples (AID 1345199); details: GBM patient neurospheres viability, ATP luminescence, 48 h; Potency: tumour line A; series mostly up to 45.9 µM; note: % is set by controls: 0 for no effect and ±100 for the full control effect; nearly all actives have a fitted effect of over 40% in size
How it was run: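 Primary testing used CD133+ neurospheres from four GBM patients, seven concentrations, 48 h exposure and ATP-based viability; confirmation added three slower-growing patient lines.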

[24] = molecular target: Nuclear receptor subfamily 1 group I member 2 (Rattus norvegicus) (UniProt Q9R1A7); experiment: qHTS assay for small molecule activators of the rat pregnane X receptor (rPXR) signaling pathway (AID 651751; call rule not given here; note: 0% is about no effect); details: rPXR reporter cells, luciferase (One-Glo), 24 h
[25] = qHTS assay for small molecule activators of the human pregnane X receptor (PXR) signaling pathway (AID 720659; call rule not given here; note: 0% is about no effect)

Thyroid hormone receptor beta (Homo sapiens), sequence (P10828 whole entry, looked up): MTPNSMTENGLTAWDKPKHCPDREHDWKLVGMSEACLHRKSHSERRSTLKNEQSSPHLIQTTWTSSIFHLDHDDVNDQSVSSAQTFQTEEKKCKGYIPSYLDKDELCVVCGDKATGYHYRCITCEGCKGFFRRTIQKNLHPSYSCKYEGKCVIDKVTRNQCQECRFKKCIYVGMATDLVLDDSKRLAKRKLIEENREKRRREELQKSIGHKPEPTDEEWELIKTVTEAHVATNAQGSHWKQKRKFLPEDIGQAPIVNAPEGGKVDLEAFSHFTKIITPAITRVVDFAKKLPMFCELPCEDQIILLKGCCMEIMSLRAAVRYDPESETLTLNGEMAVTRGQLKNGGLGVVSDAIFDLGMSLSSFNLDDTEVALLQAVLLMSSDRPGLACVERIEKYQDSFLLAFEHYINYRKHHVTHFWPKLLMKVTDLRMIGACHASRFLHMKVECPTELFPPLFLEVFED
Nuclear receptor subfamily 1 group I member 2 (Rattus norvegicus), sequence (Q9R1A7 whole entry, looked up): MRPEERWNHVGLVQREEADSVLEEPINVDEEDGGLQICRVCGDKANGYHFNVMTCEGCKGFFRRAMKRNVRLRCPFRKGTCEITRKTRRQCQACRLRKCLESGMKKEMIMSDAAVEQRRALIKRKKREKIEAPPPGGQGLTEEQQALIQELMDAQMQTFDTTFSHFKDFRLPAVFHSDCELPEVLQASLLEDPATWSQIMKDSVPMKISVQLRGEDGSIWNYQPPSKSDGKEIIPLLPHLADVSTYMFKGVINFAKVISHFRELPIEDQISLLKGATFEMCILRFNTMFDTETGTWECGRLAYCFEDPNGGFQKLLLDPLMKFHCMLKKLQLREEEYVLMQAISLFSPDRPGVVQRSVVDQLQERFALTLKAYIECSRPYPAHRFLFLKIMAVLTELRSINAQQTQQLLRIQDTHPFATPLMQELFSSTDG
Peroxisome proliferator-activated receptor alpha (Homo sapiens), sequence (Q07869 whole entry, looked up): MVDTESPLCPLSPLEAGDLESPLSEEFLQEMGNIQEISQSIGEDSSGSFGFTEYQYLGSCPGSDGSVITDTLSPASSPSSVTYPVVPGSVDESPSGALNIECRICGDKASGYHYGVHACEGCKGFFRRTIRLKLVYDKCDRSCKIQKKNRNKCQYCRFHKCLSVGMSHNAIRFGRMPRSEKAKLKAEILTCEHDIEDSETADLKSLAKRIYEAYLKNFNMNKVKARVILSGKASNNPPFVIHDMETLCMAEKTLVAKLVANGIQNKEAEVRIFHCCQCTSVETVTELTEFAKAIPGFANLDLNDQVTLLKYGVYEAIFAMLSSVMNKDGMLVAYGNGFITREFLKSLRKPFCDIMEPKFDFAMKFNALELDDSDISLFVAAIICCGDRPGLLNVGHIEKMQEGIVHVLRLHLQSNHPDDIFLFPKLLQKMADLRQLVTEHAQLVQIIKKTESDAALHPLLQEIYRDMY
Tumor necrosis factor (Homo sapiens), sequence (P01375 whole entry, looked up): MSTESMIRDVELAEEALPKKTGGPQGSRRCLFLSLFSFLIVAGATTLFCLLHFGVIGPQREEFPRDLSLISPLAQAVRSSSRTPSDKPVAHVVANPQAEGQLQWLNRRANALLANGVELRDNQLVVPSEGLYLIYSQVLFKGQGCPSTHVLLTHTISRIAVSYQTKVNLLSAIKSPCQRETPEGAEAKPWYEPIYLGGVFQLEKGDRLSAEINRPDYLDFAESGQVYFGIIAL
Nuclear receptor ROR-gamma (Homo sapiens), sequence (P51449 whole entry, looked up): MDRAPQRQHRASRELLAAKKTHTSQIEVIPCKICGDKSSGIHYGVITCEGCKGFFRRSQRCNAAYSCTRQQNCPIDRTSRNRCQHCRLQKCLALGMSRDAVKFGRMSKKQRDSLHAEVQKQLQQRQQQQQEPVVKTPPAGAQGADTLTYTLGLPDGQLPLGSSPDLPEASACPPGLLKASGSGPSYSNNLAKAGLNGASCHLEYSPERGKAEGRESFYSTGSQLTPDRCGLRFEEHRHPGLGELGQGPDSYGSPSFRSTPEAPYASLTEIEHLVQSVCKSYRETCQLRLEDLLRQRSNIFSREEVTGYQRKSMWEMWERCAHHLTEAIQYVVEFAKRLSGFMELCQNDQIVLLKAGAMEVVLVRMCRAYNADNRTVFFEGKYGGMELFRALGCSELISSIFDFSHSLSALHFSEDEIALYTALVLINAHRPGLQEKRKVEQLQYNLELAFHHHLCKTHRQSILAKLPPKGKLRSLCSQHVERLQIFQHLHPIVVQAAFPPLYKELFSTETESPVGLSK
Luciferin 4-monooxygenase (Photinus pyralis), sequence (P08659 whole entry, looked up): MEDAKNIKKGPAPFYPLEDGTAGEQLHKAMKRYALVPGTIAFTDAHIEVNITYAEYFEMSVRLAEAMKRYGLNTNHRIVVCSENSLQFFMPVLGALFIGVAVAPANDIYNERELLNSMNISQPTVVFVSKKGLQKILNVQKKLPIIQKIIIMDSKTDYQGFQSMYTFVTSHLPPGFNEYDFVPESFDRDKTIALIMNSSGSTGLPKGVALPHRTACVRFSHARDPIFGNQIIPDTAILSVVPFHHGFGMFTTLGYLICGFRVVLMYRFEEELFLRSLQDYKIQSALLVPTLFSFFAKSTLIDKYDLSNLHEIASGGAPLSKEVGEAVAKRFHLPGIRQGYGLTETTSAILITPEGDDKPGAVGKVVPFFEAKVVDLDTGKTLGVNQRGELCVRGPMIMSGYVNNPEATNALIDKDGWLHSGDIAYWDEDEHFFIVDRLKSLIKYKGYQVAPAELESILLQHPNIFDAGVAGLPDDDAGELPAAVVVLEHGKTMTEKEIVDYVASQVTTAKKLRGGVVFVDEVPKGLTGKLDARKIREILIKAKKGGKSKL
Cytochrome P450 2D6 (Homo sapiens), sequence (P10635 whole entry, looked up): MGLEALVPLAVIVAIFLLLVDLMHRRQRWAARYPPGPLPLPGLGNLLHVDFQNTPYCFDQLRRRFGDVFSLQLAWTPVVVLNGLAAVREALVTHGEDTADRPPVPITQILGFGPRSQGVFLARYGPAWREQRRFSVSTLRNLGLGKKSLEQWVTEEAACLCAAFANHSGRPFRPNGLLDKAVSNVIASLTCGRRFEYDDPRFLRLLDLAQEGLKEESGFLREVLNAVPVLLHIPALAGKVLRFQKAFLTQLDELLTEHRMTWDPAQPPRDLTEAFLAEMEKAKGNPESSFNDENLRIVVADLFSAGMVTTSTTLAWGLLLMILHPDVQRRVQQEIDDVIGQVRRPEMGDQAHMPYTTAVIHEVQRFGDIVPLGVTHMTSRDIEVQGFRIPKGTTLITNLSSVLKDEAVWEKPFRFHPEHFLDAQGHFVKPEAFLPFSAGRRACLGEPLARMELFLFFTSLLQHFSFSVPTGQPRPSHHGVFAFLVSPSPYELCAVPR
Cytochrome P450 2C9 (Homo sapiens), sequence (P11712 whole entry, looked up): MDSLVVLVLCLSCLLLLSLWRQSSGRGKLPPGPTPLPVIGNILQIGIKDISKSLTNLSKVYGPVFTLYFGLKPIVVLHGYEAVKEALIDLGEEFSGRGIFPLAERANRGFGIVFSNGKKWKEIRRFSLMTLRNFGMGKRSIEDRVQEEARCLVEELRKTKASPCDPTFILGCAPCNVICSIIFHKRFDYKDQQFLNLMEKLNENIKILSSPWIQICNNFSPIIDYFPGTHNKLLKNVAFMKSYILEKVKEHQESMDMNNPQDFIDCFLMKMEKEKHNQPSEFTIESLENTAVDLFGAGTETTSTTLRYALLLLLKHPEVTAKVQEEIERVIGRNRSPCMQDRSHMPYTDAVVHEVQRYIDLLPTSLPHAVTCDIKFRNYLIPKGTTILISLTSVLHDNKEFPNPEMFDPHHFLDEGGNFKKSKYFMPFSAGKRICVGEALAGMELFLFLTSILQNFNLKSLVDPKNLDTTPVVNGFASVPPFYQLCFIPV
Retinoic acid receptor RXR-alpha (Homo sapiens), sequence (P19793 whole entry, looked up): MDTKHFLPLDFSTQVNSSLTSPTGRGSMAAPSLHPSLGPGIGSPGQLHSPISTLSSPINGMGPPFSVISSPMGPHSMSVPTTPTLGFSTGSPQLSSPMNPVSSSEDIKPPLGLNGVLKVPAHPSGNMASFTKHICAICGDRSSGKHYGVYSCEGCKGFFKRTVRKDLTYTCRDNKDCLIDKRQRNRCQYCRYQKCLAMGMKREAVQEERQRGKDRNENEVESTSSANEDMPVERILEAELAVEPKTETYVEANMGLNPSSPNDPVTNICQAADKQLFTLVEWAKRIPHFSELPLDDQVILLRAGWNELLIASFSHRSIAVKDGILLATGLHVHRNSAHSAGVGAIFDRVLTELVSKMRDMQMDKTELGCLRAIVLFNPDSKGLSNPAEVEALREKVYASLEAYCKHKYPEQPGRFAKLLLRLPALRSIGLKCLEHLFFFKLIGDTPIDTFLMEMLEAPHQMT

COC(=O)c1ccccc1C(=O)OC
-2.9%: max response [2]
inactive: Potency [1] | max response [3] 2.81% | activity change % (negative = inhibition) [4] 0.995% and 14.6% | Potency [5] | Potency [6] | activation [7] -1.52% and -1.95% | activation [8] -0.143% and 1.34% | outcome [9] | activation [10] 1.37% and 0.566% | max response [11] 0.0123% and 4.21% | Potency [12] | Potency [13] | outcome [14] | max response [15] 8.24% and 6.8% | max response [16] -14.6% | max response [17] -1.85% and 5.33% | outcome [18] | Potency [19] | Potency [20] | Potency [21] | max response [22] 3.72% | Potency [23] | max response [24] 5.6% and 2.87% | outcome [25]
